ERK AVP inh: qHTS Assay for Inhibitors of the ERK Signaling Pathway using a Homogeneous Screening Assay; HEK293-V1b, vasopressin-stimulated pERK AlphaScreen; Potency, µM (titrated, usually from 57.5 µM), for the others: at the highest dose activity, negative = inhibition, usual class: inhibitors; 0.99% of 72,000 active; further: on the % scale 0 is the no-effect control and ±100 the full control effect; nearly all actives have a fitted effect of over 55% in size
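V1b-HEK293 cells; cpd 30 min 37C; 25 nM vasopressin 5 min; lyse 10 min; AlphaScreen beads 5 hr RT. Normalized to DMSO basal and 25 nM vasopressin; AC50 by Hill fit.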
IkB signaling: IkB Signaling. ABC-DLBCL IkBa-CBG/CBR dual luciferase ratio, 4 h; response scale: scaled: untreated 0%, proteasome inhibitor 100%. Potency, µM (top dose mostly 57.1 µM), for inactives: at the highest dose IkBa stabilization activation. 0.04% of 110,000 active. AID 445, 2006; active means well fitted curve in the direction sought with a large enough effect in the signal ratio, not every such curve was filed as active; inconclusive means small, poorly fitted or top-dose-only effect, or a change in a side signal; the % refers to the signal ratio;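 further: the direction sought is a rising ratio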
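Luminescence ratio of IκBα-fused green versus native red beetle luciferase in OCI-Ly3 cells, 4 h post-doxycycline with compound; red signal alone, scaled from basal (0%) to zero light (-100%), flagged nonspecific or cytotoxic effects.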
p53ts 32C kill: qHTS Screen for Compounds that Selectively Target Cancer Cells with p53 Mutations: Cytotoxicity of p53ts Cells at the Permissive Temperature; H1299-p53A138V at 32C, ATP luminescence viability, 24 h; 0.93% of 130,000 active; Potency, µM (series often up to 46.1 µM), for inactives: at the top dose activity change, negative = cytotoxicity, most hits filed as cytotoxic;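 further: 0% = DMSO and -100% = full killing by reference compound; nearly all actives have a fitted effect of over 55% in size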
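ATP-content luminescence (ATPlite) read-out after 24 h compound exposure at 32C in H1299-p53A138V cells (600/well). Tested up to 46 uM. Normalized to DMSO (0%) and 100 uM tamoxifen (100% killing); Hill-fit AC50.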
p53ts 39C kill: qHTS Screen for Compounds that Selectively Target Cancer Cells with p53 Mutations: Cytotoxicity of p53ts Cells at the Nonpermissive Temperature; H1299-p53A138V viability at 39C, ATP luminescence, 24 h; Potency, µM (doses to about 46.1 µM), for the others: at the top dose activity change, negative = cell killing, most hits filed as cytotoxic; 1.5% of 130,000 active; AID 902, 2007; further: on the % scale 0 is the no-effect control and ±100 the full control effect; nearly all actives have a fitted effect of over 55% in size
Peg3 imprint: qHTS Assay for Compounds that Induce Erasure of Genomic Imprints; mouse ES Peg3-LacZ reporter, beta-gal luminescence, 40 h; Potency, µM (series often up to 60.7 µM), inactives show at the top dose activity change, positive = activation, hits mostly activators; 0.02% of 110,000 active
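Gelatin-coated wells received 300 freshly trypsinized female ES cells with a Peg3LacZ-Neo reporter on the maternal allele, then incubated 40 hours at 37C. BetaGlo was added for 5 minutes at room temperature before a single luminescence read.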
* marks the source's active call; other numbers are inactive results; ! = not active in a repeat; [ ] = remark or other dose. A selection: hits, their analogues and other compounds. The true share with any hit is near 2.3%. Unless noted, the call rests on the fitted dose curve; in most records, active means well fitted curve in the direction sought with a large enough effect; inconclusive means small, poorly fitted or top-dose-only effect, or another doubt; inactive means no such curve, though single readings can be large; an effect the other way counts as inactive or inconclusive. Potency means the concentration at half of the fitted maximal effect.

`COP(=S)(OC)SCn1nnc2ccccc2c1=O` gave ERK AVP inh 32µM*, IkB signaling -3% and Peg3 imprint -44%.
Screening CCCCCC[C@H]1C(=O)O[C@@H](C)[C@H](NC(=O)c2cccc(NC=O)c2O)C(=O)O[C@@H](C)[C@@H]1OC(=O)CC(C)C returned IkB signaling 6%[11.4 µM].
`CCn1nc(-c2ccccc2)nc2c(=O)n(C)c(=O)nc1-2` gave ERK AVP inh 15%, IkB signaling inconclusive, p53ts 32C kill 0.63µM*, p53ts 39C kill 4µM* and Peg3 imprint -98%.
O=C(c1ccccc1)[C@H]1[C@H](c2ccccc2[N+](=O)[O-])N1C1CCCCC1 (stereo partly drawn) was read as ERK AVP inh 11%[11.5 µM], IkB signaling 5µM*, p53ts 32C kill 1%[9.22 µM], p53ts 39C kill -23%[9.22 µM] and Peg3 imprint -21%[10.9 µM].
CCCCCCn1c(O)c(C=NC2CCCCC2N)c(=O)[nH]c1=O (stereo not drawn) was read as ERK AVP inh -5%, IkB signaling 1%, p53ts 32C kill 4µM*, p53ts 39C kill 5µM* and Peg3 imprint -47%.
COC(=O)c1ccccc1-n1c(C)nc2ccccc2c1=O was read as ERK AVP inh -7%, IkB signaling 2%, p53ts 32C kill 5%, p53ts 39C kill 4% and Peg3 imprint -10%.
`CC(C)[C@@]1(NC(=O)[C@@H]2C=C3c4cccc5[nH]cc(c45)C[C@@H]3N(C)C2)O[C@]2(O)[C@H]3CCCN3C(=O)[C@H](Cc3ccccc3)N2C1=O` gave IkB signaling 0%.
`O=c1[nH]c2ccccc2n1C1CCN(CCCC(c2ccc(F)cc2)c2ccc(F)cc2)CC1` gave ERK AVP inh inconclusive, IkB signaling 1%, p53ts 32C kill 25µM*!, p53ts 39C kill 16µM* and Peg3 imprint -28%.
For Cc1oc2ccc(O)c(CN3CCCCCC3)c2c1C(=O)Nc1cccc(Cl)c1C the results were IkB signaling inconclusive, p53ts 32C kill -11%, p53ts 39C kill 16µM* and Peg3 imprint -14%[10.9 µM].
`CN[C@H]1[C@H](C)O[C@@H](O[C@@H]2C/C=C(/C)C/C(C)=C\C=C/CC[C@@H](C)CNC(=O)/C=C\C=C/[C@H]2C)C[C@@H]1O` gave IkB signaling 1%[11.4 µM].
For C[C@@]12CC[C@H]3[C@@H](CCC4=CC(=O)CC[C@]43C)[C@H]1CCC2=O the results were IkB signaling -4%.
For COc1ccc2nc(NC(=O)c3nc(S(=O)(=O)Cc4cccc(C)c4)ncc3Cl)sc2c1 the results were IkB signaling inconclusive, p53ts 32C kill 20µM*, p53ts 39C kill 10µM* and Peg3 imprint -35%[10.9 µM].
For Cc1nc2cc(C(F)(F)F)ccc2n1C1CCN(Cc2nnnn2Cc2ccc3c(c2)OCO3)CC1 the results were ERK AVP inh inconclusive, IkB signaling inconclusive, p53ts 32C kill -22%, p53ts 39C kill 20µM* and Peg3 imprint -19%.
Screening COc1ccc2c(c1O)-c1cccc3c1[C@H](C2)N(C)CC3 returned ERK AVP inh -3%, IkB signaling 0%, p53ts 32C kill -10% and p53ts 39C kill -4%.
`CC(C)[C@@]1(NC(=O)[C@@H]2C[C@H]3c4cccc5[nH]cc(c45)C[C@@H]3N(C)C2)O[C@@]2(O)[C@H]3CCCN3C(=O)[C@H](Cc3ccccc3)N2C1=O` gave ERK AVP inh inconclusive, IkB signaling inconclusive, p53ts 32C kill inconclusive, p53ts 39C kill 32µM*! and Peg3 imprint -4%.
For O=C(O)/C=C\c1ccc[c]([Sb](=[O])([OH])[OH])c1 the results were ERK AVP inh 6%[11.5 µM], IkB signaling 2%[11.4 µM], p53ts 32C kill 9%[9.22 µM] and p53ts 39C kill 11%[9.22 µM].
CC(=O)N1C[C@@H]2C[C@H](C1)c1cccc(=O)n1C2 was read as IkB signaling 2%[11.4 µM].

Compound activity as filed in PubChem BioAssay.
